# Test results published in ChEMBL document CHEMBL4513216, “Probing the Open Global Health Chemical Diversity Library for Multistage-Active Starting Points for Next-Generation Antimalarials” (ACS Infect Dis, 2020).
# Screen size: about 69,000 compounds; about 8,600 (12%) showed an effect of 50% or more. What follows is part of a selection rich in strong results, with near analogues and random picks from the rest.
# Tested on: Plasmodium berghei
# Assay: Screen against P. berghei liver stage (PbLuc), transformed with Luciferase, at 10uM
# Type: functional, HepG2
# Conditions: tested at 10 uM
row,SMILES,INHIBITION [%]
1,CCn1cc(-c2cncn2CCc2ccc3c(c2)OCCO3)cn1,16.5
2,N#CC1(C(=O)N2C[C@@H]3CC[C@H]2CN(Cc2ccncc2)C3)CCOCC1,26.5
3,N#Cc1ccc(OCC(O)CN2CCC(Cn3cccn3)CC2)cc1 (configuration not stated),5.7
4,Cc1cc(-c2nccs2)nc(C2CCN(Cc3ccc(F)cc3)CC2)n1,52.7
5,Cn1cc(C(C)(O)CNc2ccc(Cl)c(C#N)n2)cn1 (configuration not stated),-10.7
6,CC(=O)N1CCN(Cc2c(C)ccc3ccccc23)CC(O)C1 (configuration not stated),44.3
7,CCn1nc(C)c2nn(CC(=O)NC3CCSCC3)cc21,25.4
8,COCCC1(C(=O)O)CCCN(C(=O)c2cc(C)oc2C)C1 (configuration not stated),69.9
9,Cc1cccc(N2CCC(N3CCCC4(CNC(=O)O4)C3)CC2)c1C (configuration not stated),63.4
10,COc1ccc(C2CCCCCN2CCCNS(C)(=O)=O)cc1 (configuration not stated),0.914
11,CCNC(=O)CNC(=O)Nc1cccc(Cl)c1SC(F)F,64.3
12,O=C(Cc1cccc(F)c1)NCCNS(=O)(=O)C1CCCC1,25.3
13,CN(CC1CC1)c1ccc2ccc(C(=O)NC3CCCCC3)cn12,0.112
14,N[C@@H]1CCC[C@@H](Oc2ccc(F)cc2Oc2cccc(F)c2)[C@@H]1O,23.2
15,O=C(CCc1ccco1)NS(=O)(=O)Cc1ccon1,64
16,Oc1nnc(-c2cccs2)c2sc(N3CCCC3)nc12,47.7
17,CC(C)c1cc(NC(=O)CN2CCC(N3CCCCC3)CC2)on1,74.1
18,Cc1cc(N(C)Cc2ncc[nH]2)nc(-c2ccccc2)n1,59.8
19,NCCc1c(-c2ccc(F)cc2)[nH][nH]c1=O,39.1

row,SMILES,INHIBITION [%]
1,NCC(=O)N1CCCC(O)(CN2CCN(c3ccccc3)CC2)CC1 (configuration not stated),2.55
2,CO[C@H]1CN(Cc2c(C)ccc3ncccc23)CC[C@H]1N,-69.3
3,CN(C)Cc1nc2c(o1)CN(C(=O)NCc1cccc(F)c1)C2,13.7
4,COc1ccc(CNC(=O)c2ccoc2CN2CCNC(=O)C2)cc1,29.3
5,COCCN1C(=O)CC(c2cccnc2)C12CCN(C)CC2 (configuration not stated),27.6
6,O=C(CO)N1CCC(F)(F)C2(CCN(c3ccccc3)C2)C1 (configuration not stated),31.4
7,O=C(c1ccc(C2CCCO2)s1)N1Cc2ccccc2C1 (configuration not stated),-44.8
8,COc1ncc(-c2nccn2-c2ccccc2CN2CCOCC2)cn1,32.3
9,CCn1cc(NC(=O)C(C)n2ncc(Cl)c2C)c(C(=O)OC)n1 (configuration not stated),6.83
10,CN1CC(=O)N(c2cnn(C)c2)CC12CCN(Cc1cccnc1)C2 (configuration not stated),39.8
11,CCC(CC)n1ncc(C(=O)NS(=O)(=O)c2ccsc2)c1C,38.4
12,CN(C)C1COC2(CCN(C(=O)c3cccc(Cl)c3)CC2)C1 (configuration not stated),-9.74
13,O=C(NCc1cccnc1N1CCCC(O)C1)c1ccsc1 (configuration not stated),74.3
14,CCNC(=O)NC(=O)CNc1cc(C#N)ccc1OCC,-9.76
15,c1coc(CN2CCCn3c(nnc3Cn3cccc3)C2)c1,45.4
16,CN(Cc1cccs1)C(=O)CN(C)C1CCc2ccccc21 (configuration not stated),47.4
17,COCCN(Cc1ccco1)c1ncc(C#N)cc1Cl,28
18,CC(C)N1CCC(Cc2cncc(-c3ccccc3C(=O)O)n2)CC1,38.7
19,COCC(=O)N(C)Cc1ccc(Cl)c(Cl)c1,-11.1

row,SMILES,INHIBITION [%]
1,COc1cccc(Nc2nc(C3CCNCC3)c3ccccn23)c1,9.6
2,Cc1n[nH]c(C)c1NC(=O)CN1CCCC1c1c(C)nn(C)c1C (configuration not stated),9.54
3,CN(C)C(=O)COCc1cncc2c1CCN(Cc1ccccn1)C2,-11
4,Cc1ccc(-c2ccnc(N3CCC4(CCO4)CC3)n2)c(C)n1,36.5
5,CNC(=O)[C@@H]1COC[C@H]2CN(C(=O)c3ccc(C)c(F)c3)C[C@H]21,31.9
6,CCC(C)NC(=O)c1nnn(-c2ccc(Br)cc2)n1 (configuration not stated),-10.6
7,CC(C)(C)CN[C@@H]1CO[C@H](CNC(=O)c2cccs2)[C@H]1O,-7.29
8,CC(=O)N1CCc2c(nc(N(C)C)nc2NCc2cccs2)C1,61.9
9,CCc1[nH]ncc1C(=O)N1CCCC(n2ccnc2C)C1 (configuration not stated),7.12
10,CN(C)C(=O)CN1CCOCC2(CCN(c3ncc(F)cn3)CC2)C1,-3.26
11,CN(C)Cc1ccnc(C2CCCN2Cc2cc[nH]n2)n1 (configuration not stated),29.6
12,Cc1noc(CCCC(=O)N(CCC(=O)O)Cc2ccc(F)c(F)c2)n1,-13
13,CN(Cc1noc(C(C)(C)C)n1)C1CCCN(c2cccnn2)C1 (configuration not stated),66.2
14,Cn1cc(CN2CCOCC3(CCN(C4CCOCC4)C3)C2)cn1 (configuration not stated),11.6
15,CN(CC(=O)NC(N)=O)CC1(c2ccc(Br)cc2)CC1,-17.3
16,O=C(c1ccc2c(c1)OCO2)N1CCCSCC1CN1CCCC1 (configuration not stated),3.16
17,CNC(=O)[C@@H]1CN(C(=O)C2CCC2)C[C@H]1c1ccnc(N2CCCC2)n1,-33.3
18,COc1ccc(C(CNC(=O)Nc2cc(C)nn2C)N(C)C)cc1 (configuration not stated),9.383
19,CCS(=O)(=O)N1C[C@H]2CN(CC3CC3)C(=O)[C@H]2C1,-12.2
